Results as given in the supplement of paper PMC10338343.
± gives the standard deviation.

System: MILI (PIWIL2) piRISC loaded with L1MC piRNA (26 nt)
Test: pre-steady-state target cleavage rate (min^-1); guide: L1MC piRNA 5'p-UAACUAAAUACUAUGCAAGCUGUAGG; MIWI and MILI are mouse PIWI proteins and EfPiwi is from a freshwater sponge; tags in brackets are library labels; higher = faster piRNA-guided slicing of the target
How it was run: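 A transcribed, DNA-blocked target RNA library […] was incubated at 33 °C for 0–8 or 0–960 min with 1 nM active affinity-purified piRISC carrying one synthetic guide, in HEPES–potassium acetate buffer with or without 500 nM GTSF1 partner protein. Uncleaved targets were then sequenced and normalised to depth and to weakly complementary targets. Data from three trials were pooled, with k3 capped at 0.0001 min^-1, and a burst-and-steady-state fit yielded the pre-steady-state cleavage rate.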

[1] = auxiliary factor: 500 nM mouse GTSF1
[2] = auxiliary factor: none (no GTSF1)
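Also: 1 nM active piRISC with 0.1 nM target library at 33 °C single turnover.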

Sequence	pre-steady-state target cleavage rate [1]	pre-steady-state target cleavage rate [2]
UCCUCCUACACCAUGCAUAGUAUUUAGUUA	0.243 ± 0.019	0.00814 ± 0.0024
UCCUGGUACAGCUUGGAUAGUUUUUAGUUA	0.0597 ± 0.014	0.00594 ± 0.0035
UCCUGGAUGUCGAAGCAUAGUAUUUAGGUUA	0.0552 ± 0.0097	0.00259 ± 0.0025
UCCUGGAACAGCUUGGAUAGUAUUUAGUUA	0.27 ± 0.013	0.0119 ± 0.0026
UCCUGGAUGUCGAAGCAUAGUACUUUAGUUA	0.00532 ± 0.0027	0.00317 ± 0.002
UCCUGGAUGUCGUUAGCAUAGUAUUUAGUUA	0.0539 ± 0.012	0.00456 ± 0.0029
UCCUGGAACAGCUUGCAUAGUAGUUUAGUUA	0.175 ± 0.013	0.00337 ± 0.0031
UCCUGGAUGUCGUUGCAUAGUAUUUAGUUUA	0.178 ± 0.018	0.0103 ± 0.0039
UCCUGGUACAGCUUCCAAAGUAUUUAGUUA	0.138 ± 0.028	0.00693 ± 0.0027
UCCUGGAACUGCUUGCAAAGUAUUUAGUUA	0.117 ± 0.01	0.00518 ± 0.0021
UCCUGGUACUGCUUGCAUAGUAAUUAGUUA	0.169 ± 0.031	0.00575 ± 0.0025
UCCUGGUACAGCUUGCAUAGUCAUUUAGUUA	0.0147 ± 0.0072	0.00451 ± 0.0041
UCCUGGAUGUCCUUGCAAAGUAUUUAGUAA	0.0311 ± 0.0099	0.00418 ± 0.0019
UCCUGGAUGUCGAUGCAUAGUAUUUAGUUA [g2:g17:cont:t1A]	0.124 ± 0.017	0.0067 ± 0.0017
UCCUGGAUGUCGUUGCAUAGUAUUCUAGUUA	0.18 ± 0.045	0.00434 ± 0.0027
UCCUGGAUGAGCUUGGUAAGUAUUUAGUUA	0.009 ± 0.0036	0.00405 ± 0.0023
UCCUGCUACAGCUUCGUUAGUAUUUAGUUA	0.239 ± 0.022	0.00333 ± 0.0027
UCCUGGAUGUCGUUGCAUAGUAUUUAGUGUA	0.17 ± 0.027	0.00477 ± 0.0035
UCCUGGUACAGACUUGCAUAGUAUUUAGUUA	0.228 ± 0.042	0.00755 ± 0.0044
UCCUGGAACACCUUGCUUAGUAUUUAGUUA	0.155 ± 0.028	0.00581 ± 0.0019

Sequence	pre-steady-state target cleavage rate [1]	pre-steady-state target cleavage rate [2]
UCCUGGUACAGCUUGCAUAGUAUAUAGUUA	0.274 ± 0.041	0.00795 ± 0.0034
UCCUGGAUGUCGAUGCAUAGUAUCUAGUUA	0.0915 ± 0.017	0.00396 ± 0.0023
UCCUGGUACACCUUGCAUUGUAUUUAGUUA	0.15 ± 0.041	0.00903 ± 0.0041
UCCUGGAACAGCUUGGUAAGUAUUUAGUUA	0.115 ± 0.014	0.00498 ± 0.0019
UCCUGGAACAGCUUGCAUAGUAUCUAGUUA	0.213 ± 0.03	0.00512 ± 0.0024
UCCUGGAUCACCUUGCUUAGUAUUUAGUUA	0.176 ± 0.025	0.008 ± 0.0023
UCCUGGAUCAGCUUGGAUAGUUUUUAGUUA	0.0521 ± 0.0089	0.00364 ± 0.0024
UCCUGGAUGUCGAAGCAUGGUAUUUAGUUA	0.0111 ± 0.0048	0.00436 ± 0.0021
UCCUGCUACUCGUUGCAUAGUAUUUAGUAA	0.127 ± 0.02	0.00373 ± 0.0021
UCCUGGUACAGCUUGCAUAGUUUUAAGUUA	0.0506 ± 0.014	0.00428 ± 0.0033
UCCUGGAUGAGCAUGCAUAGUAUUAAGUUA	0.22 ± 0.024	0.00547 ± 0.0024
UCCUGGAUGUCGUUGGAUACUAUUUAGUUA	< 0.0001	< 0.0001
UCCUGGAUCAGCUUGCAUAGUCAUUUAGUUA	0.0161 ± 0.0075	0.00581 ± 0.0023
UCCUGGAUGUCCUUGCAUUGUAUUUAGUUA	0.0543 ± 0.012	0.00683 ± 0.002
UCCUGGAUGUGCUUGCAUAGAUUUUAGUUA	0.00729 ± 0.0044	0.00375 ± 0.0024
UCCUGGAAGAGCUUGCAAAGUAUUUAGUUA	0.075 ± 0.012	0.00782 ± 0.0029
UCCUGGAUGUCCUUGCAUAGUUUUAAGUUA	0.0115 ± 0.0059	0.00312 ± 0.0026
UCCUGGAUGUGCUAGCAUAGUAUUUAGUAA	0.12 ± 0.017	0.00339 ± 0.0027
UCCUGGAUGUCCUUGCAAUGUAUUUAGUUA	0.0105 ± 0.0042	0.00626 ± 0.0014
UCCUGGAUCAGCUUGCAUAGUAUUCUAGUUA	0.239 ± 0.034	0.00658 ± 0.0024
